The source of these data is PubChem BioAssay AID1259336 (Sattelle Laboratory, UCL Respiratory, Division of Medicine, …, 2017).

Unmarked numbers belong to inactive results. Active and inactive are the calls of the source. Rule as the data show it: active = log2 fold change growth below about -1.8; inactive = the rest.

The nature of the experiment: C. elegans growth inhibition, whole organism, log2 fold change (AID 1259336).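 Also: growth scored by imaging after five days at 20 °C.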 The settings on record: anthelmintic screen, hits give low values.
With `O=C(c1ccc(F)cc1)N(CCNc1ccccc1)c1ccccc1`, the log2 fold change growth is 0.348. Then `NC(=O)c1cc(-c2ccsc2)ccc1OCCOc1ccccc1`, with 0.0714. As to `O=C(NCCN1CCCC1)c1cc(NCCCCN2CCC(F)(F)CC2)nc2ccc(Cl)cc12`, the log2 fold change growth was 0.489. Take `c1ccc(Oc2ccc(-c3cc(CN4CCOCC4)[nH]n3)cc2)cc1`: the log2 fold change growth is 0.284. Consider `CN1CCN(c2nccc3[nH]c(-c4ccc(F)c(F)c4)nc23)CC1`, for which the log2 fold change growth was -0.373. Then `O=C(CCC1CCCCC1)Nc1cccc(-c2nnc(-c3ccco3)o2)c1`, with 0.147; and `Cc1nnc(NCc2cccc(Cl)c2)c2ccccc12`, with 0.138; and `Nc1ncc(Br)cc1-c1nc2ncc(Cl)cc2[nH]1`, with 0.329.

As for `O=C(OCc1ccccc1)N1CCC(c2cc(-c3ccncc3)c(-c3ccc(F)cc3)[nH]2)CC1`, the log2 fold change growth is -0.374. `c1cncc(NCc2ccc(-c3cc4ccncc4cc3OC3CCNCC3)s2)c1`: the log2 fold change growth is 0.376. Then `CCn1ncc2c(NC3CCOCC3)c(CNC(=O)c3ccnn3C)c(C)nc21`, with -0.407. For the compound `CN1CCCN([C@@H](c2ccccc2)c2ccc(Cl)cc2)CC1`, the log2 fold change growth was 0.517.

Regarding `COc1ccc(C2=NCCN2)cc1-c1cn(-c2cccc(C3=NCCN3)c2)nn1`, the log2 fold change growth was 0.077.

`Cc1ccc(S(=O)(=O)n2cc(-c3ccnc(N)c3)c3cc(Br)cnc32)cc1`: the log2 fold change growth was -0.39. Consider `O=C(NC1CC1)c1ccc(CSCc2ccccc2Cl)o1`, for which the log2 fold change growth is 0.276. `CCc1ccc([C@@H](NCc2nc(N)nc(N(C)C)n2)C(C)C)cc1`: the log2 fold change growth was 0.433.

As to `O=C(NC1=NCCS1)c1sc2cc(F)ccc2c1Cl`, the log2 fold change growth is -0.159.

Consider `COc1ccc(C2=NN(C3CCCCCC3)C(=O)[C@@H]3CC=CC[C@H]23)cc1OCCCCOc1ccc(-c2nn[nH]n2)cc1`, for which the log2 fold change growth was -0.0946. Consider `COc1cc(CN2CCC3(C=Cc4ccccc43)CC2)cc2c1OCO2`, for which the log2 fold change growth is -0.677. For the compound `CO[C@@H](C(=O)N1Cc2[nH]nc(NC(=O)c3ccc(N4CCN(C)CC4)cc3)c2C1)c1ccccc1`, the log2 fold change growth is 0.339. As for `CNC1C(OC2C(OC3C(O)C(O)C(N=C(N)N)C(O)C3N=C(N)N)OC(C)C2(O)C=O)OC(CO)C(O)C1O` (stereo not drawn), the log2 fold change growth was -0.00587. Consider `FC(F)(F)c1cccc(-c2nc3c(NCc4ccncc4)nccc3[nH]2)c1`, for which the log2 fold change growth is 0.0714. Then `O=C(C1CCN(c2nnc(-n3cccc3)s2)CC1)N1CCC(Cc2ccccc2)CC1`, with 0.102; and `COc1ccc2nc(C)cc(OCC(=O)Nc3ccccc3OC)c2c1`, with 0.165.

On to `Cn1ncc2c(N3CCOCC3)nc(NCCc3c[nH]c4ccccc34)nc21`, for which the log2 fold change growth was 0.0196.

In the case of `CCN(CC)C(=O)N1CCN(C)CC1`, the log2 fold change growth is 0.355. For the compound `CCCCOC(=O)Nc1cc2[nH]c(C3CCCCC3)nc2cc1N1CCCC1`, the log2 fold change growth is -0.373.

As for `CS(=O)(=O)c1cccc(-c2cnc3[nH]cc(-c4ccc(CCC(=O)O)cc4)c3c2)c1`, the log2 fold change growth was 0.172. With `O=C(NCc1cc(Cl)cc(Cl)c1)c1c(C(F)(F)F)nc2ccccn12`, the log2 fold change growth is -0.11. Then `O=C(c1ccc(NCCO)cc1)C1C[C@H]1c1ccc(Cl)cc1` (stereo partly drawn), with -0.319.

With `CC(=O)N1CCc2cc3nc(C)cc(C)c3cc21`, the log2 fold change growth is 0.139.

For the compound `Clc1ccc(CCNc2cc(-c3ccccc3)nc3ncnn23)cc1`, the log2 fold change growth is -0.81. As to `N#Cc1ccc(-c2cnc(N)c(-c3ccc(C(N)=O)cc3)n2)cc1`, the log2 fold change growth was -0.619.

As for `O=C(Nc1nc(-c2ccccn2)cs1)c1cncn1-c1ccccc1`, the log2 fold change growth was -0.307. In the case of `CC(C)n1ncc2c(C(=O)NC[C@@H](c3cccs3)N3CCOCC3)cc(-c3ccccc3)nc21`, the log2 fold change growth is -2.7 (active).

`CS(=O)(=O)c1ccccc1C(=O)N(Cc1ccccc1)c1ccccc1`: the log2 fold change growth was -0.293. `CN1CCN(c2nccc3[nH]c(-c4cccc(F)c4)cc23)CC1`: the log2 fold change growth is -0.0356.

Take `CCCc1ccc(S(=O)(=O)Nc2ccc(CN3CCN(CC4CC4)CC3)cc2)cc1`: the log2 fold change growth was 0.319.
